Test results from the supplement of paper PMC11732987, “Enantioselective OTUD7B fragment discovery through chemoproteomics screening and high-throughput optimisation” (Communications Chemistry, 2025).

How the values were obtained:
Test in all cases: log2 ratio of Biotin-Ahx-Ub-VS probe labelling (fragment/DMSO); higher = less target engagement (more negative = stronger competition), active = hit call of the paper (q ≤ 0.05, log2 ratio ≤ -1)
Details in all cases: compound concentration: 200 uM; treatment time: 3 h
USP9X = USP9X (UniProt Q93008)
USP9X, sequence (Q93008 whole entry, the tested form may be a part): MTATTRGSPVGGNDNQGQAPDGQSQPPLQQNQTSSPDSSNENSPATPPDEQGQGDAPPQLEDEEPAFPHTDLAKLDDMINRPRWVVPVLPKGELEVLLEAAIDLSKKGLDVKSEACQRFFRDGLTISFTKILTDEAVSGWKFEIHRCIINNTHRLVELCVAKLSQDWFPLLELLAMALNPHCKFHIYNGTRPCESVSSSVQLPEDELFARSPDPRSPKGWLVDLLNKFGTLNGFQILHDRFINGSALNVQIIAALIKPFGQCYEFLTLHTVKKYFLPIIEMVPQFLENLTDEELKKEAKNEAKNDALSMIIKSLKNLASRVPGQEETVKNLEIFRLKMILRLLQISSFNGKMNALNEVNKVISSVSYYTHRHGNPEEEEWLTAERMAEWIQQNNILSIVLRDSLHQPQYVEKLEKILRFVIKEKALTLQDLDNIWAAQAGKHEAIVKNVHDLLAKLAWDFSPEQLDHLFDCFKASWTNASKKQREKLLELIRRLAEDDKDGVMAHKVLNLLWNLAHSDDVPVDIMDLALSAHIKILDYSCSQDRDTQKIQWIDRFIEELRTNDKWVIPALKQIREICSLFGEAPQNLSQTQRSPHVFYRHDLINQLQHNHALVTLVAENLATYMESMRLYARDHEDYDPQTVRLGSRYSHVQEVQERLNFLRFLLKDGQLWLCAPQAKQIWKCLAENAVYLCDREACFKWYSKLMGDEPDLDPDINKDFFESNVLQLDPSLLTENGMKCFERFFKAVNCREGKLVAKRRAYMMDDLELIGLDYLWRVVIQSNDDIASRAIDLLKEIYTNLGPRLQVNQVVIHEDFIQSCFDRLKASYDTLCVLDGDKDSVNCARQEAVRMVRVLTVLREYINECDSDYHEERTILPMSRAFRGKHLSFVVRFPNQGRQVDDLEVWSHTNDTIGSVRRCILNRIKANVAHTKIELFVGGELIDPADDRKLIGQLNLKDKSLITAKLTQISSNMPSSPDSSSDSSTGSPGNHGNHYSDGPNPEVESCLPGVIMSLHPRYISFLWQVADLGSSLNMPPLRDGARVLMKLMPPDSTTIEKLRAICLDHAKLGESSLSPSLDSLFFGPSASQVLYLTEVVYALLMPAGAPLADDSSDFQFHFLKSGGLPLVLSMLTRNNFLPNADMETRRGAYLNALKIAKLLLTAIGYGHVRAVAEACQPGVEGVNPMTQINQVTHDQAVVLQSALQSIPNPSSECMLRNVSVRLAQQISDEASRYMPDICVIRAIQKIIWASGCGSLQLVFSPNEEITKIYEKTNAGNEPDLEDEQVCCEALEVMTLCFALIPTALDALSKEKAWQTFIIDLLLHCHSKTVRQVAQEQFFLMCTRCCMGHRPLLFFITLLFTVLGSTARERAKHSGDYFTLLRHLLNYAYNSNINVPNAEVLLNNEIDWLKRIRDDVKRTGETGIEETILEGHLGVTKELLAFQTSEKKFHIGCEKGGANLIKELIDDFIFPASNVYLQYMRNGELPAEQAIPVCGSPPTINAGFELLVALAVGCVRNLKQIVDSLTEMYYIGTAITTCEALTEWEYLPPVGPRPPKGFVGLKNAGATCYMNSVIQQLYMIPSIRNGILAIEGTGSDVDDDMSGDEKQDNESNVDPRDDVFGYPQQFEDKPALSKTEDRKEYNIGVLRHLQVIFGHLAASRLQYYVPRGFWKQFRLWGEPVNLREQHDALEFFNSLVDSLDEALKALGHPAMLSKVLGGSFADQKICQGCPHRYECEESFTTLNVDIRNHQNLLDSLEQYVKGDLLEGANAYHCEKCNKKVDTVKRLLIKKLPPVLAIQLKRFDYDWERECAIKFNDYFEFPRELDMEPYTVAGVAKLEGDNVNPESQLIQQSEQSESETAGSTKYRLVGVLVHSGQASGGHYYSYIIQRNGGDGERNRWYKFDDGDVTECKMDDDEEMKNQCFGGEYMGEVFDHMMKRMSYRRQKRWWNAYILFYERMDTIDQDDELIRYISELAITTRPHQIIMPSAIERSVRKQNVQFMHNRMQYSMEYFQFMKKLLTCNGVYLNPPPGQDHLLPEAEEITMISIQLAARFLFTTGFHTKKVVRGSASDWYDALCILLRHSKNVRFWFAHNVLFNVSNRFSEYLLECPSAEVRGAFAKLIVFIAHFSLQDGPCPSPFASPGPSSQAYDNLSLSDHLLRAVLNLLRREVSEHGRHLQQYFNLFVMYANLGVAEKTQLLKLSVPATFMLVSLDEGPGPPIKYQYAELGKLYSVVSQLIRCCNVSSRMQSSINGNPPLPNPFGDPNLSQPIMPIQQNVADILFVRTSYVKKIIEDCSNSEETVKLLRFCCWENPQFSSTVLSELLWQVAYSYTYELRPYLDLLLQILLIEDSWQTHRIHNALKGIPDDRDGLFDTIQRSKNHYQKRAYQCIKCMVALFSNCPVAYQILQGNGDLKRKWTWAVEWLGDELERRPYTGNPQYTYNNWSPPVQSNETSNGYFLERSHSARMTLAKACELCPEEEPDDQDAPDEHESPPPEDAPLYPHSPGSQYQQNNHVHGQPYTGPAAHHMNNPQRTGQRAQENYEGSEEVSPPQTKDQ
In short: (§1)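 HEK293T lysate (495 µg per sample, in Tris/CHAPS/IGEPAL buffer with protease inhibitors) was treated in triplicate with fragment at 200 µM or with DMSO for 3 h. It was then treated with Biotin-Ahx-Ub-VS (0.5 µM final) for 1 h. Labelled DUBs were NeutrAvidin-enriched, digested with LysC and trypsin, and run by diaPASEF LC-MS/MS. Spectronaut label-free quantities were global-median-normalised. Values are average log2 ratios fragment/DMSO by unpaired t-test, using proteins with ≥2 unique peptides.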

UniProt O00487 = biological target: UniProt O00487
In short: as §1

UniProt O00507 = biological target: UniProt O00507
UniProt O00507, sequence (O00507 whole entry): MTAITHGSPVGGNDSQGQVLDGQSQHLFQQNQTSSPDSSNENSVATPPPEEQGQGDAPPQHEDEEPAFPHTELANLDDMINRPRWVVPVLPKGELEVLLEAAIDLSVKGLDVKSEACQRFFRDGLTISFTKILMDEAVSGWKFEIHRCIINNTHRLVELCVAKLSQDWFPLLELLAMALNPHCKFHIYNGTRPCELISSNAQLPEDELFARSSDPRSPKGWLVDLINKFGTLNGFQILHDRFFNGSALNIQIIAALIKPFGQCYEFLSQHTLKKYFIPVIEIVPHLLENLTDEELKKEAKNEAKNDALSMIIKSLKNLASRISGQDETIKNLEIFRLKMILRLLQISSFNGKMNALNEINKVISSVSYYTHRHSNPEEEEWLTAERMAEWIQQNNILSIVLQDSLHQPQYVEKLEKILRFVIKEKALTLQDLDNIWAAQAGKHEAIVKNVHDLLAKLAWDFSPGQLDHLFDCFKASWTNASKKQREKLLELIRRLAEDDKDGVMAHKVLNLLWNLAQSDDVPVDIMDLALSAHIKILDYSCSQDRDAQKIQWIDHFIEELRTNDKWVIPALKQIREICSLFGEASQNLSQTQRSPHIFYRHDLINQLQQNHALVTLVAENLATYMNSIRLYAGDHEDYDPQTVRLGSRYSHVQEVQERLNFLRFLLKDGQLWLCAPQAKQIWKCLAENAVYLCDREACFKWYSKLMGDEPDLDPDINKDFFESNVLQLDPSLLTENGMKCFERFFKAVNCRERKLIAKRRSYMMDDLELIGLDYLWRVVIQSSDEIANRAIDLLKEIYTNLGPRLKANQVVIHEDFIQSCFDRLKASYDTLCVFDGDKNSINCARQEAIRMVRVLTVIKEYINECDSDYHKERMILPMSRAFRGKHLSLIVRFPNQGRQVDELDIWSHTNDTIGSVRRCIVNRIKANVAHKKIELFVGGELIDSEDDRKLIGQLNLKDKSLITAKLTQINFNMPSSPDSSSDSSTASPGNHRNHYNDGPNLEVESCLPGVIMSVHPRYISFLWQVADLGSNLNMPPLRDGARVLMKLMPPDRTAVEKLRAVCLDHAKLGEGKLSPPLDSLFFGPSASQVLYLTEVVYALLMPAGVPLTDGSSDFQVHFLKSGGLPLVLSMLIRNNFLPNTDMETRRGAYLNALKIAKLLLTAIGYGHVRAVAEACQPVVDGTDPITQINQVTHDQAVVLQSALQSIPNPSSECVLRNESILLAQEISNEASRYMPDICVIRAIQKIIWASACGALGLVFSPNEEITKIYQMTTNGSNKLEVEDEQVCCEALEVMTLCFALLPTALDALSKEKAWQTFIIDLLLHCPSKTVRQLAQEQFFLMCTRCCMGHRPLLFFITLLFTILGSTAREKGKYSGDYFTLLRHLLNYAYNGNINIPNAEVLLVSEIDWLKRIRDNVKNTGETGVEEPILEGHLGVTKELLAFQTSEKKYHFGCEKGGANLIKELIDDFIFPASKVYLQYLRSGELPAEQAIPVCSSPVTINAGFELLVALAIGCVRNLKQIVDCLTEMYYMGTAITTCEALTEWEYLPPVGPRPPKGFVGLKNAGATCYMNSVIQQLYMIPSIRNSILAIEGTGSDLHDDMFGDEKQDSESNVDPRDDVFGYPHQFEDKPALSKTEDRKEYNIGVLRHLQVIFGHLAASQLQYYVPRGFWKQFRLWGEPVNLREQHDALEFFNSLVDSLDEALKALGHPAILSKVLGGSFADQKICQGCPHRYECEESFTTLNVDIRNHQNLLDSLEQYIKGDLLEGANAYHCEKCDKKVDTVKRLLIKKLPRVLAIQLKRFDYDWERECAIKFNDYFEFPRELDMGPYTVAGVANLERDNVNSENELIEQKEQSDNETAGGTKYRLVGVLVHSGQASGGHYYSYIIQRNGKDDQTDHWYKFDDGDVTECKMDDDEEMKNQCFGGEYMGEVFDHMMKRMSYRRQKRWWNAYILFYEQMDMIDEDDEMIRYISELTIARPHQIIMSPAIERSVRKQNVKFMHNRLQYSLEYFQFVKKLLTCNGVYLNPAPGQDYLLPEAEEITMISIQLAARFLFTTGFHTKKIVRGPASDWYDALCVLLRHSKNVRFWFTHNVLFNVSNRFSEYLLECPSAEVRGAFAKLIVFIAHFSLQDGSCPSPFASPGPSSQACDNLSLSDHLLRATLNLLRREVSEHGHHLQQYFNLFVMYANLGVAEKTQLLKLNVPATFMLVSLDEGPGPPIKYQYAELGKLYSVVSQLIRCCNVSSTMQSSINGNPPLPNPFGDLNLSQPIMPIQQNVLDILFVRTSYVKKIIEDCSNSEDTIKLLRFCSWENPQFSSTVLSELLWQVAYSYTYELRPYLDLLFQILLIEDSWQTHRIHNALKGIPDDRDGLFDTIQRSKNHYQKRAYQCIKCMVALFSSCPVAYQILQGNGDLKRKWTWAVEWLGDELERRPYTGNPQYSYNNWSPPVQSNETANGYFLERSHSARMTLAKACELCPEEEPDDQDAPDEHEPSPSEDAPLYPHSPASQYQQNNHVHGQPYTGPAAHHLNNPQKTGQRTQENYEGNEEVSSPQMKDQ
In short: as §1

UniProt P51784 = biological target: UniProt P51784
In short: as §1

UniProt Q5T2D3 = biological target: T1, UniProt Q5T2D3
T1 sequence (whole entry): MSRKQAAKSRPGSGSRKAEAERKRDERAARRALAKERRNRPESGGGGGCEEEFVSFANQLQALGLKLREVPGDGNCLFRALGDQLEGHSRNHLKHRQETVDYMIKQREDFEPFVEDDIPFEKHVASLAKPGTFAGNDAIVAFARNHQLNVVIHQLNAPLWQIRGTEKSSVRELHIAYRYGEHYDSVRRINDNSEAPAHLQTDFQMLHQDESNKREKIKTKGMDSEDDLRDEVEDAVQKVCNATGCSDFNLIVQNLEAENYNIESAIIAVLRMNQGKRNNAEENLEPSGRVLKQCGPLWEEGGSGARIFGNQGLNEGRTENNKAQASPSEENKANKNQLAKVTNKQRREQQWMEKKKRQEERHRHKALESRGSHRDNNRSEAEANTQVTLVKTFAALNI
In short: as §1

UniProt Q8TE49 = biological target: T2, UniProt Q8TE49
T2 sequence (whole entry): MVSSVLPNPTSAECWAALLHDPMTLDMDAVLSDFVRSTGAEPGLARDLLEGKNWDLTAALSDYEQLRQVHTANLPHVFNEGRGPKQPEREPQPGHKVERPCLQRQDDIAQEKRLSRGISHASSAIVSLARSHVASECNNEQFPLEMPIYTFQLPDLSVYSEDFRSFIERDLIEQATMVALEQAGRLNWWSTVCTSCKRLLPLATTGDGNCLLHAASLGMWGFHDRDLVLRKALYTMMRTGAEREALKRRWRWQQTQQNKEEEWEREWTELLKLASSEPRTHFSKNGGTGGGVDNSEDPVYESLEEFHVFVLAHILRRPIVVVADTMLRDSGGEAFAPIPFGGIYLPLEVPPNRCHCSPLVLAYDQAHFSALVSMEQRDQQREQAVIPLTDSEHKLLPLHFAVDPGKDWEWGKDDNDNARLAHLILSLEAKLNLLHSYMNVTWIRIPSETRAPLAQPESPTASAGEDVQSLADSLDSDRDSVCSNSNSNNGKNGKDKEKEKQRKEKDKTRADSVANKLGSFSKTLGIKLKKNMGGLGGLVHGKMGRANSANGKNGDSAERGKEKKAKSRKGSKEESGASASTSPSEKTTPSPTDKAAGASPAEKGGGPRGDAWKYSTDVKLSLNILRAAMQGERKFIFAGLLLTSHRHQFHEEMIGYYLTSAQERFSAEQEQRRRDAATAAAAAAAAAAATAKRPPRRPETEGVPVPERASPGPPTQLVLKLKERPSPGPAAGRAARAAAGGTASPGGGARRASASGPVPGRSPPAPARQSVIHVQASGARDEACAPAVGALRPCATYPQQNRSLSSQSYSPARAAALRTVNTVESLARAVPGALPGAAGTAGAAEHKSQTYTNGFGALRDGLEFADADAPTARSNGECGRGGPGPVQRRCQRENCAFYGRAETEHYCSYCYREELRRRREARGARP
In short: as §1

UniProt Q9P2H5 = biological target: T3, UniProt Q9P2H5
T3 sequence (whole entry): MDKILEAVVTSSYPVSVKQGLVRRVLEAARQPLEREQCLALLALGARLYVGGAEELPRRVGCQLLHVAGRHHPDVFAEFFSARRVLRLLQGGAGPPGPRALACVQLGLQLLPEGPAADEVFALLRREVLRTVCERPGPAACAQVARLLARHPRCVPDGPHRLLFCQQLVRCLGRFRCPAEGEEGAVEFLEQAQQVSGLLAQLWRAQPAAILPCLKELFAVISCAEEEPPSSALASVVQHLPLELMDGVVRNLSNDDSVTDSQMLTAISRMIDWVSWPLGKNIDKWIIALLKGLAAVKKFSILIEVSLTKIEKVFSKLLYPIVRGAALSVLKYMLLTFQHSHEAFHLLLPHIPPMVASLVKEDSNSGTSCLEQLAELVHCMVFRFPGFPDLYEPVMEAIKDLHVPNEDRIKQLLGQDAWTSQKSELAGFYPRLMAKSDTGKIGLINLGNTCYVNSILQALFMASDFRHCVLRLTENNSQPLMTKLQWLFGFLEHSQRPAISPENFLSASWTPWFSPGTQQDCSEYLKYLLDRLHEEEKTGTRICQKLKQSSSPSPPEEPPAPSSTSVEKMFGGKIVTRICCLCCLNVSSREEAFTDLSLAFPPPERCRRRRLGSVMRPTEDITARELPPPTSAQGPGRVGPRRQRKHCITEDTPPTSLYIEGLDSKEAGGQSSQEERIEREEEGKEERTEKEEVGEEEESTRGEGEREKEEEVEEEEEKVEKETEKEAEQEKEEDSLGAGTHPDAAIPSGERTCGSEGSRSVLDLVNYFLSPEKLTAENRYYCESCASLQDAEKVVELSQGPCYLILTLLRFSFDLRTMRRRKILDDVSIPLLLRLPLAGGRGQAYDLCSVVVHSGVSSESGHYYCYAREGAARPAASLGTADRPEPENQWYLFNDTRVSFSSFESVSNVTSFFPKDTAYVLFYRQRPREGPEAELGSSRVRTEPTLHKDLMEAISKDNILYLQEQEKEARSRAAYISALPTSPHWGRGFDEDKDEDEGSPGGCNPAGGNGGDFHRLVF
In short: as §1

UniProt Q9UGI0 = biological target: T4, UniProt Q9UGI0
T4 sequence (whole entry): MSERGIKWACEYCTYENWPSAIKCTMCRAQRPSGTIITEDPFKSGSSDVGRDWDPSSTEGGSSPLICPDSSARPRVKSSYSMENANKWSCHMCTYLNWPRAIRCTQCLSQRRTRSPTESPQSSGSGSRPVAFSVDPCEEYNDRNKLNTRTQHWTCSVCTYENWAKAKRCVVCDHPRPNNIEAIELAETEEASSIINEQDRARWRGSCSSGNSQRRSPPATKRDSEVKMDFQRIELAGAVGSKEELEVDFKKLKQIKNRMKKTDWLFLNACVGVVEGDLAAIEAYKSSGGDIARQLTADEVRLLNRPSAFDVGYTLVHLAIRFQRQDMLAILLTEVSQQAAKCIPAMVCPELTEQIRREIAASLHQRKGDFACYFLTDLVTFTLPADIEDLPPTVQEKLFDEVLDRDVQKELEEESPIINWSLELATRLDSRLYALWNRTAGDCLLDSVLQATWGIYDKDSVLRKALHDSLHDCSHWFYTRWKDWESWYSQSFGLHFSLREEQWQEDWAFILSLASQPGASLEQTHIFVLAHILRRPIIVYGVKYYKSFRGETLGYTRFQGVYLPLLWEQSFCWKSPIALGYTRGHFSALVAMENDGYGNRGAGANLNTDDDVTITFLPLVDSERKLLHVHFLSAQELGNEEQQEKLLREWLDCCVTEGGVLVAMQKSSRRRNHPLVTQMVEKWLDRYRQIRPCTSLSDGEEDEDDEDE
In short: as §1

YOD1 = biological target: T5, YOD1 (UniProt Q5VVQ6)
T5 sequence (whole entry): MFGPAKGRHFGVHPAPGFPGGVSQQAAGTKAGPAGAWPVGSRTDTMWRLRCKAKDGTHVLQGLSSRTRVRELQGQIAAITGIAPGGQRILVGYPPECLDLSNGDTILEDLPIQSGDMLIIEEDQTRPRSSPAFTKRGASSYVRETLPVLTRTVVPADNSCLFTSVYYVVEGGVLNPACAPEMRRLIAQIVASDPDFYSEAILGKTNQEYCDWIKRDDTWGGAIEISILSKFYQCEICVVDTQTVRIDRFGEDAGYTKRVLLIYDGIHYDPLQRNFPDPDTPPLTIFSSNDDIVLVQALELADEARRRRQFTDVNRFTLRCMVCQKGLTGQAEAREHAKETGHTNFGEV
In short: as §1

Measured: log2 ratio of Biotin-Ahx-Ub-VS probe labelling

O=C(CCl)N1CC2(CCOCC2)C1
inactive: USP9X -0.238 | UniProt O00487 -0.0916 | UniProt O00507 -0.0593 | UniProt P51784 0.164 | UniProt Q5T2D3 -0.249 | UniProt Q8TE49 -0.469 | UniProt Q9P2H5 -0.109 | UniProt Q9UGI0 -0.328 | YOD1 -0.131
